Assay results as given in PubChem BioAssay (NCI).
The panel holds about 83,000 compounds, 20% with a hit somewhere; the sample as a whole holds those more often.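 Treatment: one concentration, 48 hours, 96-well format. Scoring: percent growth, with anything below 10 considered active.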 Values without a mark were called inactive. Activity calls are given as the source filed them.

Columns and labels:
Assay in all cases: NCI-60 one-dose screen, 48 h (100 = growth as untreated, 0 = no growth, -100 = all killed)
Settings in all cases: 10 µM unless noted
[1] = tested on: HT29 colon
[2] = tested on: SNB-75 CNS
[3] = tested on: SNB-19 CNS
[4] = tested on: U251 CNS
[5] = tested on: SK-MEL-5 melanoma
[6] = tested on: UACC-62 melanoma
[7] = tested on: LOX IMVI melanoma
[8] = tested on: SK-MEL-28 melanoma
[9] = tested on: SK-MEL-2 melanoma
[10] = tested on: EKVX NSCLC
[11] = tested on: SN12C renal
[12] = tested on: UO-31 renal
[13] = tested on: TK-10 renal
[14] = tested on: ACHN renal
[15] = tested on: A498 renal
[16] = tested on: CCRF-CEM leukemia
[17] = tested on: MOLT-4 leukemia
[18] = tested on: PC-3 prostate
[19] = tested on: CAKI-1 renal

Row | Structure (SMILES) | growth [1] | growth [2] | growth [3] | growth [4] | growth [5] | growth [6] | growth [7] | growth [8] | growth [9] | growth [10] | growth [11] | growth [12] | growth [13] | growth [14] | growth [15] | growth [16] | growth [17] | growth [18] | growth [19]
1 | NC(CSC(c1ccccc1)(c1ccccc1)c1ccc(Cl)cc1)C(=O)O (centres undefined) | 2.26% (active) | 20.9% | 37.9% | 12.2% | 10.6% | 7.9% (active) | 36% | 33.4% | -9.63% (active) | 27.1% | 27.5% | 65% | 64.8% | 53% | 26.7% | 3.48% (active) | 6.35% (active) |  | 
2 | CN(C)c1ccc(N=Nc2ccc(Br)cn2)c(O)c1 | 21.9% | 39.1% | 19.6% | 11.4% |  | -45.3% (active) | 6.61% (active) | 29.9% | 18.8% | 14.3% |  | 3.75% (active) | 33.9% | 7.81% (active) | 53.9% | -0.72% (active) | 1.73% (active) | 33.3% | 
3 | O=C1/C(=C/c2ccc3c(c2)OCO3)SC(=S)N1CCc1ccc(O)cc1 | 113% | 83.7% | 95.5% | 102% | 98.2% | 88% | 91.3% | 104% | 100% | 98.8% | 92.1% | 58.8% | 81.3% | 97.2% | 111% | 56.7% | 87.3% |  | 81%
4 | CCN(CC)c1ccc(/C=N\NC(=O)/C=C/C=C/c2ccc3c(c2)OCO3)c(O)c1 | 67.8% | 58.8% | 61% | 43.3% |  | 29.1% | 18.2% | 52.1% |  | 52.2% | 54.1% | 25% | 37.8% | 25.6% |  | 21.7% | 18.3% | 40.9% | 29.3%
5 | O=C(Cc1ccc(/C=C/C(=O)c2ncc[nH]2)cc1)Nc1ccccc1 | 4.83% (active) | 58.4% | 22.6% | 11.3% |  | 68.5% | 10.1% | 98.9% | 82.8% | 64.6% | 21.8% | 31.3% | 49.1% | 76% | 83.5% | 3.9% (active) | 29.1% | 57.1% | 
6 | COc1ccc(/C=C/C(=O)c2ccc(O)c(CN3CCN(c4cc5c(cc4F)c(=O)c(C(=O)O)cn5C4CC4)CC3)c2)cc1 | 11.1% | -5.37% (active) | 24% |  | -23% (active) | 27.2% | 12.8% | 57.9% | 34.5% | 57.3% | 7.55% (active) | 3.15% (active) | 52.7% | 25.5% | -0.877% (active) | 28.6% | 45.7% | 18.1% | 32%
7 | c1ccc(-c2cc3n4c(-c5ccccc5)nn(-c5ccccc5)c4cnc-3n2)cc1 | 44.3% | -8.19% (active) | 75.9% | 26.4% | 70.5% | 45.7% | 57.1% | 63.3% |  |  | 62.6% | 60.7% | 24.5% | 68.2% | 78.1% |  | 88.9% |  | 59.5%
8 | Cc1cc(C)nc(SC2=C(Nc3cc(Cl)ccc3O)C(=O)N(Cc3ccccc3)C2=O)n1 |  | 81% [30 µM] | 89.6% [30 µM] | 87.5% [30 µM] | 49% [30 µM] | 70.6% [30 µM] | 71.1% [30 µM] | 106% [30 µM] | 97.6% [30 µM] | 83.9% [30 µM] | 91.6% [30 µM] | 82.4% [30 µM] | 23.8% [30 µM] | 88.7% [30 µM] | 75.5% [30 µM] | 22.1% [30 µM] | 46.3% [30 µM] |  | 99.7% [30 µM]
9 | C[n+]1ccccc1/C=C/c1ccc2cccc(O)c2n1 | 101% | 86.8% | 97% | 100% |  | 105% |  | 95.7% | 103% | 32% | 91.8% | 57.9% | 109% | 102% | 63.9% | 103% | 95.2% | 94.7% | 57.3%
10 | O=C(/C=C/c1ccccc1)c1ccc(O)c(CN2CCN(c3cc4c(cc3F)c(=O)c(C(=O)O)cn4C3CC3)CC2)c1 | 5.56% (active) | -2.4% (active) | 29.8% |  | -42.1% (active) | 21.3% | 6.26% (active) | 46.5% | 22.8% | 43.3% | 8.48% (active) | 12.3% | 62.7% | 14.4% | -18.4% (active) | 18.4% | 35.8% | 18.3% | 20.6%
11 | CCCCn1c(-c2ccc(C(=O)O/N=C(\N)c3ccc4ccccc4c3)cc2)nc(-c2ccccc2)c1-c1ccccc1 | 74.3% | 23.3% | 70.3% | 73% |  | 76.2% | 3.13% (active) | 88.5% | 96.4% | 75.7% | 63.5% | -24.1% (active) | 86.2% | -72.7% (active) |  | 40.8% | 62.8% | 64.8% | 32.3%
12 | CC(C)n1c(/C=C/[C@@H](O)C[C@@H](O)CC(=O)O)c(-c2ccc(F)cc2)c2ccccc21 | 75.9% | 29.9% | 55.7% | 15.9% |  | 16.3% | 5.69% (active) | 72.9% | 15% | 52.7% | 36.4% | 44.7% | 88.7% | 10.3% | -21.3% (active) | 59.8% | 60.8% | 26.5% | -42.9% (active)
